Test results reported in PMC5540273 (PLoS ONE, 2017).

Tests used:
Settings in all cases: concentration: 1 μM,replicates: in singlicate; n = 1
SNARK = test system: T1, SNARK
T1 construct: gene NUAK2

SNRK = test system: SNRK
SRC = test system: SRC
SRMS = test system: SRMS
SRPK1 = test system: SRPK1
SRPK2 = test system: SRPK2
SRPK3 = test system: SRPK3
STK16 = test system: STK16
STK33 = test system: STK33
STK35 = test system: STK35
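Note: KINOMEscan kinase panel screen.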

Structure (SMILES)	%Inh (SNARK) [%]	%Inh (SNRK) [%]	%Inh (SRC) [%]	%Inh (SRMS) [%]	%Inh (SRPK1) [%]	%Inh (SRPK2) [%]	%Inh (SRPK3) [%]	%Inh (STK16) [%]	%Inh (STK33) [%]	%Inh (STK35) [%]
COc1ccc(C[C@@H](CN)NC(=O)c2cc(Br)c(-c3ccnc4[nH]ccc34)s2)cc1.Cl.Cl [GSK1389063]	98.2	0	36	0	86	0	28	55	99.2	14
CNC(=O)c1ccccc1Sc1ccc2c(/C=C/c3ccccn3)n[nH]c2c1	77	9	4	0	82	12	21	12	0	25
Cc1ccc(-n2nc(C(C)(C)C)cc2NC(=O)Nc2ccc(OCCN3CCOCC3)c3ccccc23)cc1 [GW839464]	0	0	0	8	64	0	29	6	21	0
O=C(NCCNc1ccnc(NCc2ccc(F)cc2)n1)c1cc2ccccc2s1 [GSK1379944]	31	0	4	0	13	0	0	78	0	0
Cl.Oc1cc(-c2nc(-c3ccccc3)[nH]c2-c2ccncc2)ccc1Cl [SB-386023]	24	0	88	12	0	0	5	7	0	0
Nc1nc(Nc2ccccc2)cc(-c2ccc3c(N)n[nH]c3c2)n1 [GSK2225749]	21	0	0	0	80	2	83	59	14	0
NC(=O)c1cc(-c2ccccc2)cc2c(C3CCNCC3)c[nH]c12 [GSK301362]	91.8	0	0	0	58	0	0	8	0	49
Cl.Cl.NC[C@H](Cc1ccc(C(F)(F)F)cc1)NC(=O)c1cc(Br)c(-c2ccnc3[nH]ccc23)s1 [GSK1487252]	91.5	0	0	0	47	0	0	16	96.8	0
Cc1cc2cn[nH]c2cc1-c1cccc2c(N)c(C(N)=O)nnc12	62	11	17	35	49	14	34	0	0	0
CN(C)CCOc1ccc(-c2cc(-c3c[nH]nc3-c3ccccn3)ccn2)cc1 [GW835314]	19	80	20	0	0	0	19	75	0	0
Cc1cc(C(=O)Nc2ccc(Oc3ccc4nc(NC(=O)C5CC5)cn4n3)cc2)nn1-c1ccccc1	0	0	34	0	8	33	30	18	0	0
Cc1ccc2c(-c3ccncc3)c(-c3ccc(F)cc3)nn2c1.Cl [GW461484]	4	0	7	5	0	17	0	8	14	0
Cc1occc1-c1nc(N)c(OC[C@@H](N)Cc2c[nH]c3ccccc23)cc1-c1cc2c(C)n[nH]c2cn1 [GSK1660450]	96.9	0	95.6	0	71	0	56	3	84	28
